LGR2 antag: inhibitors of bursicon-induced LGR2 CRE-luciferase signal, primary screen, cell-based, HEK293, CRE-luciferase reporter, bursicon stimulation | Drosophila bursicon receptor LGR2 (rickets) | bursicon-stimulated, 4 h | inhibition, % at 9.99 µM | 380,000 compounds, 0.35% hits;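 active = drop in luminescence signal, shown as inhibition above about 50% in the replicate tests, limit read from the data, passing the limit was not always enough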;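 note: agonist challenge used bursicon conditioned medium at about half maximal strength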
HSP90 inh: HSP90 inhibitors, primary screen, cell lysate, luminescence. Heat shock protein HSP 90 (rabbit reticulocyte lysate; luciferase refolding). Rabbit reticulocyte lysate, luciferase refolding luminescence, 3 h. inhibition, % at 5.6 µM. 290,000 compounds, 0.91% hits. AID 1789, 2009;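 active = inhibition above the screen-wide mean plus 3 SD, computed separately per campaign, cut at about 16% in these data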;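 note: 0% = DMSO wells and 100% = 60 µM geldanamycin wells; inhibitors lower the luminescence because luciferase stays unfolded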
Mdm2 MdmX PPI: inhibitors of human Mdm2-MdmX association, primary screen, cell-based, luminescence, split luciferase, SaOS-2, uHTS; inhibition, % at 8 µM; AID 485346, 2010; SaOS-2 split-luciferase Mdm2/MdmX complementation; Protein Mdm4 (Homo sapiens) + E3 ubiquitin-protein ligase Mdm2 (Homo sapiens), …; 330,000 compounds, 3% hits;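 active = inhibition of at least 50% at 8 µM in the primary screen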
Peg3 promoter: Peg3 promoter-driven luciferase inhibitors, primary screen, cell-based, HeLa, luciferase luminescence; HeLa PEG-Prom luciferase reporter, overnight; inhibition, % at 20 µM; 360,000 compounds, 1.7% hits;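 active = inhibition of at least 50% at 20 µM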
CF NFkB inh: inhibitors of PAF-induced NF-kB signaling, primary screen, cell-based, GFP fluorescence, uHTS | KKLEB NF-kB-GFP reporter, GFP fluorescence overnight | inhibition, % at 5 µM | 360,000 compounds, 0.86% hits;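 active = at least 50% inhibition at 5 µM, scaled per plate between neutral and stimulator controls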;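 note: PAF is a Pseudomonas aeruginosa culture filtrate used as stimulus; plate controls were PAF-stimulated DMSO wells for no effect and unstimulated DMSO wells for full effect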
KKLEB cytotox: cytotoxicity in KKLEB CF airway cells, primary screen, cytotoxicity control for CF NF-kB inhibitor project, cell-based, uHTS, fluorescence assay plates; activity change (cytotoxicity), % at 5 µM; 360,000 compounds, 0.36% hits; KKLEB CF airway cells viability, ATPlite luminescence, overnight; stronger effect = lower value; cells stimulated with P. aeruginosa culture filtrate;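 active = corrected activity change at or below -50% at 5 µM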
Mdm2 MdmX conf: Mdm2-MdmX complex disruptors, retested hits, confirmation, luminescence, single concentration; shares compounds with Mdm2 MdmX PPI; Mdm2-MdmX binding, luminescent assay; inhibition, % at 8 µM; 10,000 compounds, 55% hits; AID 489028, 2010; in the data active = inhibition above about 40%
Full FLuc ctr: full-length luciferase signal inhibition, confirmation, counter-screen for Mdm2/MdmX interaction inhibitor project, cell-based, single concentration, SaOS-2. AID 504607, 2011. shares compounds with Mdm2 MdmX PPI. 6,200 compounds, 77% hits. inhibition, % at 8 µM. SaOS-2 full-length luciferase counterscreen, luminescence;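 active = mean inhibition at 8 µM reaching about 37%, which flags the compound as non-specific, limit read from the data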;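 note: p53-null SaOS-2 cells with luciferase driven by a doxycycline-inducible promoter; compound on cells about two nights before reading with doxycycline added after day one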
* hit, by the source's call; / = not tested or not shown. Only some compounds are listed: those with a hit (about 3.6% of all), similar ones and a draw of the others.

SMILES	LGR2 antag	HSP90 inh	Mdm2 MdmX PPI	Peg3 promoter	CF NFkB inh	KKLEB cytotox	Mdm2 MdmX conf	others
CCCC(=O)Nc1ccc2c(c1)C(=O)N(C)C[C@@H](OC)[C@H](C)CN(C(=O)CC1CC1)[C@@H](C)CO2	-18.1	/	/	/	/	/	/
COc1ccc2[nH]c3nc(SCC(=O)Nc4ccc5c(c4)OCO5)nnc3c2c1	/	0.9	66.3*	25.1	30.8	-20.7	6.2
CN(C)C(=O)CSc1cccc2cccnc12	/	-4.1	70.3*	32.6	-1.3	2.3	-3.3
CC(=O)N1[C@H](C(=O)NCc2ccccc2)[C@@H](CO)[C@@H]2Cn3c(cccc3=O)[C@@H]21	-6.6	/	/	/	/	/	/
C[C@@H]1CN([C@@H](C)CO)C(=O)c2cccc(NC(=O)Nc3ccccc3)c2O[C@H]1CN(C)S(=O)(=O)c1cn(C)cn1	-11.1	/	/	/	/	/	/
Cc1ccc(NC(=O)c2ccc(OCC3CCCO3)cc2)nc1 (stereo not drawn)	-26.7	/	-92.9	-302.9	-12.2	5.4	/
O=C(Cc1ccccc1)Nc1ccc(-c2nnc(-c3ccco3)o2)cc1	/	4.6	-4.3	-27.2	5.2	2.5	/
CN1CCN(Cc2nc3ccccc3c(=O)n2Cc2nc(-c3ccc([N+](=O)[O-])cc3)cs2)CC1	26.7	3.8	95.4*	72.3*	-47.7	-10.5	30.7
Cc1ccc(NC(=O)CSc2nc3ccccc3c(=O)n2CCCN2CCCCC2)cc1Cl	19.3	-4.2	99.8*	114.1*	14.9	-23.0	77.8*	Full FLuc ctr=54.7*
COc1cccc2c(SCC(=O)N/N=C/c3ccc(O)cc3O)cc(C)nc12	29.3	2.3	53.6*	35.3	41.7	-14.0	46.0*	Full FLuc ctr=65.4*
Cc1cccc(-c2ccc([C@@H]3[C@H](CO)N4CCCCN(S(=O)(=O)c5cn(C)cn5)C[C@@H]34)cc2)c1	-6.7	/	/	/	/	/	/
COCCNC(=O)C[C@H]1C[C@H]2c3cc(NC(=O)Nc4ccc(C(F)(F)F)cc4)ccc3O[C@H]2[C@@H](CO)O1	9.6	/	/	/	/	/	/
CSc1nc(Oc2ccc3ccccc3c2)c2ccccc2n1	-2.1	3.9	55.4*	14.7	4.9	-4.5	7.2
N#Cc1ccc(NC(=O)Cn2cnc([N+](=O)[O-])c2)cc1	2.3	-2.3	-24.4	9.9	-5.6	6.4	/
C[C@H]1CN([C@@H](C)CO)C(=O)c2ccccc2-c2ccccc2CO[C@@H]1CN(C)C(=O)[C@@H](Cc1ccccc1)N(C)C	-1.2	/	/	/	/	/	/
COc1ccc([N+](=O)[O-])cc1NC(=O)CSCc1ccc(Br)cc1	/	-1.2	51.2*	33.3	-4.7	1.5	-2.9
C[C@@H]1CN([C@H](C)CO)C(=O)c2cc(C3=CCCC3)cnc2O[C@H]1CN(C)S(=O)(=O)c1cn(C)cn1	-11.6	/	/	/	/	/	/
COc1ccc2cc(C(=O)/C=C/c3cc(OC)c(OC)c(OC)c3)ccc2c1	-3.1	12.2	74.6*	28.2	-0.7	-9.4	53.9*	Full FLuc ctr=78.1*
Oc1ccccc1-c1nnc(SCCN2CCOCC2)n1Cc1ccccc1	/	0.0	69.3*	53.4*	5.5	0.2	18.7
CCOC(=O)C(=CNc1nc(-c2ccccc2)c(C(=O)Nc2ccc(-c3ccccc3)cc2)s1)C(=O)OCC	12.2	-0.7	70.7*	8.3	14.4	-28.8	14.8
C=CCCC(=O)Nc1nc(C)c(-c2csc(Nc3ccccc3OC)n2)s1	-8.5	0.8	59.5*	11.3	39.6	-17.5	56.4*	Full FLuc ctr=56.1*
C/C(=N\Nc1ccc(C(=O)O)cc1)c1nc2ccccc2n1C	/	2.3	-22.7	/	/	/	/
CCn1c2ccccc2c2cc(NC(=O)CNCc3ccccc3OC)ccc21	5.5	0.9	57.2*	27.0	13.0	-9.0	56.0*	Full FLuc ctr=81.2*
Cc1ccc(SCc2cc(=O)[nH]c(/N=C(\N)Nc3cccc4ccccc34)n2)cc1	5.6	-8.3	15.2	29.6	10.5	-9.3	/
COc1cc2c(cc1NC(=O)COc1ccc3ccccc3c1)oc1ccccc12	/	-1.0	62.4*	13.8	11.1	-10.1	24.0
SMILES	LGR2 antag	HSP90 inh	Mdm2 MdmX PPI	Peg3 promoter	CF NFkB inh	KKLEB cytotox	Mdm2 MdmX conf	others
NC(=O)C1CCN(C(=O)N2c3ccccc3Sc3ccccc32)CC1	8.7	4.6	13.6	14.8	19.6	-9.4	/
Clc1ccccc1-c1ccc2ncnc(NCc3ccc4c(c3)OCO4)c2c1	7.6	/	-23.0	19.5	18.4	-24.5	/
C[C@H]1CCCCO[C@H](CN(C)S(=O)(=O)c2ccc(F)cc2)[C@@H](C)CN([C@@H](C)CO)C(=O)c2cc(NS(=O)(=O)c3cccs3)ccc2O1	6.5	/	/	/	/	/	/
Cc1ccccc1-c1nc(CN2CCC(C(=O)NCCCN3CC(C)CC(C)C3)CC2)c(C)o1 (stereo not drawn)	/	1.0	78.2*	12.3	10.0	-12.9	95.2*	Full FLuc ctr=25.7
O=C(C1CCOCC1)N1C[C@@H]2[C@H](c3ccccc31)[C@@H](CO)N2Cc1ccc(Cl)cc1	-32.3	/	/	/	/	/	/
COCCN1Cc2cccc(C(=O)Nc3ccc(-c4nc5ccccc5[nH]4)cc3)c2C1=O	8.9	-2.6	40.2	31.4	15.8	-37.4	/
O=c1[nH]c(=O)n(-c2ccc(F)cc2)c2c1C(C(F)(F)F)(C(F)(F)F)N=C(c1ccc(F)cc1)N2	30.8	-2.5	53.3*	43.6	46.1	-9.7	38.1	Full FLuc ctr=68.4*
NC(=O)c1ccccc1Nc1nc2nc3ccccc3c(=O)n2cc1Br	/	6.2	73.7*	/	/	/	-4.8
CCCC#Cc1ccc2c(c1)[C@H]1[C@H](CCN1S(=O)(=O)c1ccc(F)cc1)[C@H](CO)N2C	5.5	/	/	/	/	/	/
CCCc1c(C(=O)Nc2ccc(F)cc2C)cnn1-c1ccccc1	-1.9	1.2	46.7	20.6	9.9	6.3	/
CCCc1cc(C(=O)N/N=C/c2ccc(CC)s2)c2ccccc2n1	/	2.5	63.2*	22.9	7.4	-14.4	65.2*	Full FLuc ctr=39.9*
O=C(Nc1nc(NC(=O)c2ccco2)n(-c2ccccc2)n1)c1ccccc1	/	1.5	74.4*	24.6	-2.1	-3.5	63.6*	Full FLuc ctr=45.8*
COc1ccccc1CNC(=O)C[C@H]1CC[C@H]2[C@@H](COc3ccc(NC(=O)c4ccno4)cc3C(=O)N2C)O1	5.5	/	/	/	/	/	/
